gsp agonist: activates gsp, the McCune-Albright syndrome mutation | gsp mutant cells, cAMP HTRF, 30 min | Potency, µM (titrated, usually from 76.9 µM), without a hit: top-dose activation (cAMP increase), usual class: activators | 340,000 tested, 0.13% active; active means well fitted activation curve with a large enough effect; inconclusive means small, poorly fitted or top-dose-only effect, or another doubt; inactive means no such curve, though single readings can be large or run the other way; cell line not stated here;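 further: phosphodiesterase inhibitor Ro 20-1724 added with compounds to block cAMP breakdown; potency means the concentration at half of the fitted maximal effect; nearly all actives have a fitted effect of over 60% in size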
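Cells stably selected in G418 were plated at 2000/well, grown 16-24 hr, then given compounds in DMSO with the PDE inhibitor […] (300 uM solution added) for 30 min at 37C; cAMP was read by HTRF.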
pAkt inh: blocks phosphorylation of Akt | Neuro2A IGF-stimulated pAkt S473 HTRF, 20 min; stronger effect = lower value | activity change, % for hits at 50 µM | 360,000 tested, 0.32% active; in the data active means activity change below about -80%; inconclusive means mostly about -51% to -80%; further: on the % scale 0 is the no-effect control and ±100 the full control effect
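Neuro2A cells (4,500/well, DMEM with 0.5% FBS) were treated with compound at a single 50 µM final concentration, stimulated with 6 nM IGF for 20 min at 37 °C, and lysed. Phospho-Akt Ser473 was read by HTRF as 665/615 ratio ×10^4.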
RXFP1 agonist: RXFP1 (human) receptor agonism | HEK293T-RXFP1 cAMP TR-FRET, 30 min; response scale: percent of porcine relaxin response, buffer zero | Potency, µM (highest dose often 57.5 µM), inactives show top-dose activation, usual class: activators | 370,000 tested, 0.3% active; active means well fitted activation curve with a large enough effect; inconclusive means small, poorly fitted or top-dose-only effect; further: potency means the concentration at half of the fitted maximal effect; on the % scale 0 is the no-effect control and ±100 the full control effect; nearly all actives have a fitted effect of over 60% in size
Target sequence (Q9HBX9 whole entry, looked up): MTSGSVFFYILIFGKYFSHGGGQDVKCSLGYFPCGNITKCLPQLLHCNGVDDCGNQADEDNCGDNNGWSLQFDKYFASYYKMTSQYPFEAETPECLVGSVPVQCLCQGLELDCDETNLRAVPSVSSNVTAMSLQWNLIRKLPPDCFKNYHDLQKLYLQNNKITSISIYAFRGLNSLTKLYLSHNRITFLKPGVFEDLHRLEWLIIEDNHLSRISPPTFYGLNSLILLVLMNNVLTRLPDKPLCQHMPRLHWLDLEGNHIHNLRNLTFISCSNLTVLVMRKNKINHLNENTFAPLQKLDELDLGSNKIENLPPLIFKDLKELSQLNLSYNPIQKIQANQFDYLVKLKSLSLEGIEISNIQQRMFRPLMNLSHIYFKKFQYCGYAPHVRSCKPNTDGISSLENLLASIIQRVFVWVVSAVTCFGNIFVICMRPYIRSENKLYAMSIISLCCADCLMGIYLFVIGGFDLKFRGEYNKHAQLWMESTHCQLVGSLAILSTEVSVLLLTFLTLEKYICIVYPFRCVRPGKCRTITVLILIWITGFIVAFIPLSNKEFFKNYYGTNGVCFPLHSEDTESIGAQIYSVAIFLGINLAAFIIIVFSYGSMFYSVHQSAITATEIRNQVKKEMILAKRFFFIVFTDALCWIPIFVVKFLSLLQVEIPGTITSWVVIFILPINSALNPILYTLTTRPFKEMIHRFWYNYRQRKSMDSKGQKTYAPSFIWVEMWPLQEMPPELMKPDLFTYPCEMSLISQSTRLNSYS
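HEK293T cells stably expressing RXFP1 were pretreated with the PDE4 inhibitor Ro 20174, exposed to compounds for 30 min at 37C, lysed, and cAMP was read by TR-FRET. Data normalized to buffer (basal) and 29 nM porcine relaxin (100%).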
RXFP1 antagonist: blocks the human relaxin receptor RXFP1. activity change, negative = inhibition, % at 57.5 µM. Q9HBX9. HEK293-RXFP1, relaxin-stimulated cAMP HTRF, 30 min; stronger effect = lower value. 350,000 tested, 0.59% active;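 active means activity change of -60% or lower, but not beyond a set lower limit; inconclusive means change between -60% and -40%, or beyond the set limit; inactive means change above -40%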; further: on the % scale 0 is the no-effect control and ±100 the full control effect
gsp antagonist: antagonists of gsp mutant (McCune-Albright syndrome); gsp-mutant cells, cAMP HTRF, 30 min; Potency, µM (titrated, usually from 76.9 µM), inactives show at the top dose activity change, negative = inhibition, usual class: inhibitors; 340,000 tested, 0.4% active; calls by dose curve; cell line not stated here;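 further: intracellular cAMP measured with PDE inhibitor Ro 20-1724 present during compound exposure; potency means the concentration at half of the fitted maximal effect; on the % scale 0 is the no-effect control and ±100 the full control effect; nearly all actives have a fitted effect of over 65% in size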
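Cells in G418 medium, seeded 16-24 h, 37C; buffer exchange to DPBS + 1 mM CaCl2, 0.5 mM MgCl2, 0.05% BSA; cpds in DMSO + […] (300 uM stock), 30 min 37C; HTRF cAMP detection.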
Starred values were filed as active, the others as inactive; i = inactive; ? = inconclusive; · = no result shown; [ ] = dose if it differs, or a comment. The list is not random: actives were taken first. Their share in the collection is about 1.3%.

SMILES | gsp agonist | pAkt inh | RXFP1 agonist | RXFP1 antagonist | gsp antagonist
CC(=NCCN1CCCCC1)c1c(O)n(Cc2ccccc2)c(=O)[nH]c1=O | -46.0% | i | 0.2% | 9.6 | 0.7%
CC(=NCCCN1CCCCC1)c1c(O)n(Cc2ccccc2)c(=O)[nH]c1=O | 8.8% | -115.9%* | -0.3% | 6.2 | 0.2%
O=C1NC(=O)N(Cc2ccc(F)cc2)C(=O)/C1=C/c1cccs1 | -13.6%[15.4 µM] | i | 1.7% | -74.4* | 0.7%
CN1C(=O)C(Cc2nc3ccccc3c(=O)n2-c2ccccc2)c2ccccc21 (stereo not drawn) | -3.6% | i | 2.0% | -17.0 | 35.5µM*
CNc1cc(Cl)c2nonc2c1[N+](=O)[O-] | 0.2%[15.4 µM] | i | 9.7% | -81.4* | -33.7%
COc1cc(CCN)c(OC)cc1Br | · | · | · | -5.7 | ·
O=[N+]([O-])c1ccc(N(CCO)CCO)c2c1no[n+]2[O-] | -18.8% | i | · | 3.6 | ·
CCC(=O)O[C@@H]1C=C2CCC3C(CCC4(C)C3CC[C@@H]4OC(=O)CC)C2CC1 (stereo partly drawn) | · | · | · | -15.7 | ·
Nc1ncnc2c1ncn2[C@@H]1O[C@H](COP(=O)(O)CP(=O)(O)O)[C@@H](O)[C@H]1O | · | i | · | · | -5.5%
O=C(C(=O)N1CCOCC1)c1cn(Cc2c(F)cccc2Cl)c2ccccc12 | -7.2%[15.4 µM] | i | 3.1% | -11.8 | 9.0%
O=C1NC(=O)N(Cc2ccccc2Cl)C(=O)/C1=C/c1cccs1 | -31.0% | i | -0.5% | -5.8 | 3.2%
Nc1ccccc1N=Cc1c(O)n(CCC2=CCCCC2)c(=O)[nH]c1=O | -30.4% | -115.5%* | 0.2% | -8.9 | -0.7%
Cc1cccc(N2C(=O)NC(=O)/C(=C\c3cccn3-c3ccc(Cl)cc3)C2=O)c1 | -1.0% | i | -1.7% | -70.9* | 13.9%
Cc1cc(C)cc(N2C(=O)NC(=O)/C(=C/c3cccn3-c3ccc(Cl)cc3)C2=O)c1 | 18.8% | i | 0.5% | -30.0 | 19.2%
CC(=O)c1ccc2c(c1)C1C(Cl)C(Sc3ccccc3[N+](=O)[O-])CC1C(c1ccccc1[N+](=O)[O-])N2 (stereo not drawn) | -7.1% | i | -2.3% | -26.8 | -7.9%
O=C(O)c1sc2cc(Cl)ccc2c1Cl | · | · | 14.1µM* | · | ·
COc1cc(CC#N)cc(OC)c1OC | · | · | · | -4.8 | ·
FC(F)(F)c1ccc(CNCCc2c[nH]c3ccccc23)cc1 | 12.5% | i | 2.0% | -5.6 | 13.5%
Cc1cc2c(cc(C(=O)N3CCC(C(=O)NC4CCCC4)CC3)n2Cc2c(F)cccc2Cl)o1 | -45.7% | i | 0.1% | 0.6 | 35.5µM*
CN1CCN(c2ccc([N+](=O)[O-])c3no[n+]([O-])c23)CC1 | -2.1%[15.4 µM] | i | 3.9% | -87.4* | ?
CC(C)=CC1C(C(=O)OCN2C(=O)C3=C(CCCC3)C2=O)C1(C)C (stereo not drawn) | · | · | · | -94.6* | ·
O=C(N/N=C/c1c(O)n(CCC2=CCCCC2)c(=O)[nH]c1=O)c1ccccc1 | 20.0% | i | 0.0% | -2.0 | 2.4%
CC(=O)c1ccc2c(c1)C1C(Cl)C(Sc3ccccc3[N+](=O)[O-])CC1C(c1ccccc1)N2 (stereo not drawn) | -1.3% | i | -8.5% | -81.1* | ?
CN1CC[C@]23c4c5ccc(O)c4OC2C(O)CCC3[C@H]1C5 (stereo partly drawn) | · | · | · | 15.7 | ·
O=c1[nH]c2ccccc2n1C1CCNCC1 | · | · | · | 17.5 | ·
SMILES | gsp agonist | pAkt inh | RXFP1 agonist | RXFP1 antagonist | gsp antagonist
COc1cc(CC(C)N)cc2c1OCO2 (stereo not drawn) | · | · | · | 16.7 | ·
CCNC(=O)[C@H]1O[C@@H](n2cnc3c(N)ncnc32)[C@H](O)[C@@H]1O | · | i | 1.26µM* | · | 3.3%
C[C@H]1[C@@H]2Cc3ccc(O)cc3[C@]1(C)CCN2C | · | · | · | 10.8 | ·
COc1cc(CC(C)N)c(OC)cc1Br (stereo not drawn) | · | · | · | 15.2 | ·
C=CCn1nc(C(=O)N2CCOCC2)cc1-c1sc(NC(=O)c2ccccc2)nc1C | 22.4µM* | i | · | -7.1 | ·
O=c1oc2ccccc2c(O)c1C(CC(O)c1ccc(-c2ccc(Br)cc2)cc1)c1ccccc1 (stereo not drawn) | · | · | · | -63.8* | ·
CC(=NCCC1=CCCCC1)c1c(O)[nH]c(=O)[nH]c1=O | 2.3% | -120.8%* | 2.0% | -7.2 | 2.4%
CN(C)CC(C(=O)Cc1ccccc1)c1ccccc1 (stereo not drawn) | 17.9% | i | · | -118.4* | 24.4%
O=C(CCCCl)c1ccc(F)cc1 | · | · | · | -9.9 | ·
Cc1cccc(N2C(=O)NC(=O)/C(=C\C=C\c3ccco3)C2=O)c1 | ? | i | 0.6% | -68.0* | ?
Clc1cccc(CNCCc2c[nH]c3ccccc23)c1 | 8.2%[15.4 µM] | i | 1.1% | -84.1* | 13.2%
C#C[C@]1(O)CC[C@H]2[C@@H]3CCC4=Cc5nc6nc7ccccc7n6cc5C[C@]4(C)[C@H]3CC[C@@]21C | · | i | 5.6% | · | 31.6µM*
CN(C)CCCN=Cc1c(O)n(CCc2ccc(F)cc2)c(=O)[nH]c1=O | -9.0% | -119.9%* | 0.7% | 7.7 | 7.3%
O=C1NC(=O)N(c2ccccc2)C(=O)/C1=C/C=C/c1ccco1 | -23.0% | i | -2.7% | -11.2 | -19.6%
CNc1ccc2nc3ccccc3[n+](C)c2c1 | ? | i | 8.7% | -91.9* | ?
ClC1=C(Cl)[C@]2(Cl)[C@@H]3[C@@H]4C[C@@H]([C@H]5O[C@@H]45)[C@@H]3[C@@]1(Cl)C2(Cl)Cl | · | · | · | -20.9 | ·
C[C@]12CC[C@H]3[C@@H](CC[C@@]45O[C@H]4C(O)=C(C#N)C[C@]35C)[C@H]1CC[C@H]2O | · | · | · | -22.3 | ·
Cc1ccc(N2C(=O)NC(=O)/C(=C\C=C\c3ccco3)C2=O)cc1C | 3.3%[15.4 µM] | i | 7.8% | -70.1* | -3.5%
COC[C@@H](NC(C)=O)C(=O)NCc1ccccc1 | · | · | · | 13.8 | ·
C[n+]1c2ccccc2nc2ccc(NCCO)cc21 | ? | i | 16.7% | -38.5 | ?
CCOC(=O)[C@]1(C#N)[C@@H]2C=CC(C(C)=O)=CN2[C@@H](C(N)=O)[C@@H]1c1ccsc1 | ? | -105.8%* | 1.1% | -13.6 | -9.1%
Cc1ccc2c(C)c3ccc4ccccc4c3c[n+]2c1 | ? | i | · | -24.8 | 50.1µM*
O=c1[nH]c(=O)n(Cc2ccco2)c(O)c1C=NCc1cccs1 | -83.7% | -92.9%* | -1.7% | 4.0 | 12.3%
C#CC1(O)CCC2C3CCC4=C/C(=N/OCC(=O)NCC(=O)NC(C(=O)O)C(C)C)CC[C@]4(C)C3CC[C@@]21C (stereo partly drawn) | -0.2% | i | -0.7% | -0.2 | 1.6%
O=C(CCCCCn1c(=S)[nH]c2ccccc2c1=O)N1CCC2(CC1)OCCO2 | -4.7% | i | -0.2% | -82.9* | -10.6%
O=[N+]([O-])/N=C1\NCCN1Cc1ccc(Cl)nc1 | · | · | · | 5.6 | ·
ClCCCN1CCN(c2cccc(Cl)c2)CC1 | · | · | · | 13.6 | ·
Cc1ccc(N2C(=O)NC(=O)/C(=C\C=C\c3ccco3)C2=O)cc1 | -25.3% | i | 1.7% | -25.3 | ?

Assay outcomes: PubChem BioAssay, National Center for Advancing Translational Sciences (NCATS)
